Test results as given in PubChem BioAssay AID504465 (National Center for Advancing Translational Sciences (NCATS), 2011).
The campaign covered roughly 2,100 compounds. About 210 (10%) were called active. Not shown: some 53% with an inconclusive outcome. The call rests on the fitted dose curve; in most records, active means well fitted inhibition curve with a large enough effect; inconclusive means small, poorly fitted or top-dose-only effect, or effect the other way; inactive means no such curve, though single readings can be large or run the other way. Some of the results follow.

Assay: IN Cell qHTS Assay for Inhibitors of the mTORC1 Signaling Pathway in MEF (Tsc2-/-, p53-/-) Cells: Sytravon; further: nearly all actives have a fitted effect of over 60% in size
Details: phospho-rpS6 immunofluorescence, 24 h; series mostly up to 38.3 µM; activity, negative = inhibition: at the top concentration
Description: NIH Molecular Libraries Probe Production Centers Network [MLPCN] NIH Chemical Genomics Center [NCGC] MLPCN Grant: NS059428-01 Assay Submitter (PI): Blenis, John; Hoffman, Greg; Harvard University NCGC Assay Overview: Thee mammalian target of rapamycin (mTOR) is an intracellular serine/threonine kinase Aberrant regulation of mTOR signaling plays a causative role in a number of human diseases, including cancer, benign tumors such as lymphangioleiomyomatosis (LAM) and Tuberous Sclerosis Complex (TSC), and metabolic diseases such as diabetes and obesity. This project aims to identify inhibitors of ribosomal protein S6 (rpS6) phosphorylation. The phosphorylation of rpS6 is a key event downstream of mTOR activation. The assay uses a phospho-specific antibody of phospho-rpS6 to detect inhibitors of mTOR activation. Mutations in the Tsc1 and Tsc2 genes are the underlying genetic lesions responsible for TSC, causing constitutive activation of the mTORC1 pathway and leading to profound effects on cell metabolism. Aberrant metabolism in cancer has recently received significant attention as a target to develop therapeutic agents in the treatment of cancer1. As Tsc2-/- cells have lost the ability to respond to energy and growth factor deprivation, these cells are unable to properly down regulate cellular biosynthetic processes in response to metabolic stress, and are thus extremely sensitive to glucose deprivation-induced death.2 A central goal of this project is to explore the unique cell survival and metabolic properties of cells with Tsc1 or Tsc2 by screening for compounds that selectively target the Tsc2-/- MEFs by screening both Tsc2-/- and WT MEF cell lines. We hope to better understand these aspects of TSC physiology in order to exploit them for therapeutic benefit.
NCGC IN Cell Assay Protocol: For quantitative high throughput analysis of mTORC1 signaling, we developed a cell-based assay for immuno-fluorescence based detection of rpS6 phosphorylation on the Acumen Explorer that will be used a platform for the primary small molecule screen. Mouse embryonic fibroblasts (MEFs) are cultured in 1536-well plates using DMEM + 10% FBS. Twenty-four hrs after plating, test compounds (solubilized in DMSO) are delivered and incubated with the cells for 24 hrs at 37 degree Celsius. Following the incubation, media with compound is aspirated and the cells are fixed in 4% paraformaldehyde (PFA) containing PBS + 0.2% TX-100. Next, PFA is aspirated, cells are washed two times with PBS plus 0.2% TX-100 and the cells are blocked for 1 hr at room temperature (blocking buffer: LiCOR Blocking Buffer plus 0.2% TX-100). This is followed by aspiration and staining with Alexa-488 conjugated-phospho-rpS6 Ser235/236 antibody for 2 hours at room temperature (Cell Signaling Technology # 4803, 1:50 dilution in blocking buffer). Cells are washed two times with PBS plus 0.2% TX-100, and stained with 10 uM propidium iodide (PI) for 20-25 minutes for cell number measurement (1:500 dilution of Hoescht staining is also added for IN Cell imaging). Active wells which are selected (based on Acumen results) are imaged on the IN Cell 1000 (GE Healthcare) using the D360/40X and HQ480/40X excitation filters for the Hoechst and Alexa-488 cytoplasmic stains, respectively. The fluorescence emission filters used were HQ460/40M and HQ535/50M for the Hoechst and Alexa-488 cytoplasmic stains, respectively. The normalized phospho-S6 staining is calculated as the ratio of […] for the single concentration rapamycin control (7.5 nM) and DMSO columns. […] Inhibition of the pathway is defined based on the normalized phospho-S6 intensity in rapamycin treated cells. Each treatment is reported as the % positive cells in the well, where thresholds are defined by selecting wells with the highest and lowest signal and differentiating between the % non-active and % active populations. […]
Potency means the concentration at half of the fitted maximal effect.

| SMILES | activity, negative = inhibition | Potency |
| --- | --- | --- |
| COc1cc(C(=O)Nc2cc(C)c(O)c(-c3nc4ccccc4s3)c2)cc(OC)c1OC | -76.9% (inactive) | – |
| COc1ccccc1N1CCN(C(=O)c2nc(SC)ncc2Cl)CC1 | -10.7% (inactive) | – |
| Cc1ccc(-n2ncc(C(=O)NCCCN3CCc4ccccc4C3)c2C2CCN(C(=O)OC(C)(C)C)CC2)cc1C | – | 20.7 µM (active) |
| Cc1ccccc1Cn1nnc2c(=O)[nH]c(C3CCN(C(=O)c4ccccc4Cl)CC3)nc21 | -11.3% (inactive) | – |
| Cc1cccc(NC(=O)CSc2nc3ccccc3c3nc(CCn4cncc4C)nn23)c1 | -11.5% (inactive) | – |
| COc1ccc(-c2nc(SCC(=O)NCc3ccccc3Cl)n[nH]2)cc1 | 5.77% (inactive) | – |
| CCN(CC)CCn1c(=N)n(CCOc2ccccc2Cl)c2ccccc21 | – | 3.69 µM (active) |
| COc1cc(NC(=O)c2cccc(F)c2)ccc1NC(=O)c1cc2ccccc2o1 | – | 16.5 µM (active) |
| CCc1c(C)nc2nncn2c1NCc1ccc(Cl)cc1 | -7.07% (inactive) | – |
| CCNS(=O)(=O)c1ccc(NC(=O)CSc2nc(-c3ccco3)cc(C(F)(F)F)n2)cc1 | – | 0.233 µM (active) |
| CCCCS(=O)(=O)c1oc(-c2cccs2)nc1S(=O)(=O)c1ccccc1 | – | 0.585 µM (active) |
| CC1CCCN(CCCNC(=O)c2cc(Sc3ccc(F)cc3)nc3ccccc23)C1 (centres undefined) | 6.25% (inactive) | – |
| Cc1ccc(-n2c(SCC(=O)Nc3cccc(Cl)c3)nc3n[nH]c(C)c3c2=N)cc1 | 0% (inactive) | – |
| Cc1ccc(-c2nc(N3CCCC(C)C3)c3ccccc3n2)cc1 (centres undefined) | 17.8% (inactive) | – |
| CCCCCC(=O)Nc1ccc(NC(=O)c2cc3ccccc3o2)c(OC)c1 | – | 18.5 µM (active) |
| Clc1cccc(-n2ncc3c(NC4CCCCC4)ncnc32)c1 | 6.25% (inactive) | – |
| Cc1ccc(-n2c(SCc3nc(-c4ccccc4C)no3)nnc2-c2ccncc2)cc1C | -7.02% (inactive) | – |
| Cc1cc(C)c(NC(=O)Cn2c(=O)n(Cc3ccc(C(=O)NCc4ccc5c(c4)OCO5)cc3)c(=O)c3ccccc32)c(C)c1 | – | 4.14 µM (active) |
| COc1ccc(C2c3c(-c4ccccc4O)n[nH]c3C(=O)N2CCc2ccccc2)cc1 (centres undefined) | -21.4% (inactive) | – |
| Cc1cccc(-c2noc(CNC(=O)c3ccc(C)cc3C)n2)c1 | -7.27% (inactive) | – |
| CCc1ccc2oc(C(=O)N(Cc3cccc(Cl)c3)Cc3ccco3)c(C)c2c1 | 1.43% (inactive) | – |
| COc1ccc(-n2ncc3c(NCCCOC(C)C)ncnc32)cc1 | -3.87% (inactive) | – |
| COc1ccc(CCCc2nnc(SCC(=O)Nc3cccc(F)c3C)o2)cc1 | -25.4% (inactive) | – |
| Cc1cccc(Cn2c(CNC(=O)c3ccccc3)nc3ccccc32)c1 | -18.5% (inactive) | – |
| COc1ccc(-c2ccc(CCC(=O)O)n2-c2cc(Cl)ccc2O)cc1 | -13.7% (inactive) | – |

| SMILES | activity, negative = inhibition | Potency |
| --- | --- | --- |
| COc1cccc(CNC(=O)CCn2cccn2)c1 | 0.892% (inactive) | – |
| Cc1cccc(NC(c2ccccc2C)c2ccc3ccc(C)nc3c2O)n1 (centres undefined) | 4.5% (inactive) | – |
| Cc1ccc(-n2c(=O)c3ccc(C(=O)NCc4ccco4)cc3n(Cc3ccc(Cl)cc3)c2=O)cc1 | – | 16.5 µM (active) |
| O=c1c2ccccc2n(Cc2c(F)cccc2Cl)c(=O)n1Cc1ccccc1 | 15.6% (inactive) | – |
| Clc1cccc(CSc2ccc(-c3cccs3)nn2)c1 | -10% (inactive) | – |
| O=C(Nc1ccc(F)c(Cl)c1)c1cc(S(=O)(=O)N2CCCc3ccccc32)ccc1F | 6.25% (inactive) | – |
| Cc1oc2ccc(O)c(CN(C)Cc3ccccc3)c2c1C(=O)Nc1ccccc1 | -8.08% (inactive) | – |
| CCCS(=O)(=O)N1CC(=O)N(c2ccccc2F)C(C)(C(=O)NC2CCCCCC2)C1 (centres undefined) | 1.49% (inactive) | – |
| c1ccc(CNc2ncnc3[nH]ncc23)cc1 | 6.25% (inactive) | – |
| CN(C)c1ccc(/C=C(\C#N)c2nc(-c3ccc(Cl)c(Cl)c3)cs2)cc1 | 0.289% (inactive) | – |
| Nc1cc(=O)nc(SCC(=O)Nc2ccc(F)cc2)n1-c1ccc(Cl)cc1 | 9.49% (inactive) | – |
| COc1ccc(-c2ccc(CCC(=O)O)n2-c2ccccc2O)cc1 | -5% (inactive) | – |
| Cc1ccc(CNC(=O)CCCCCn2c(=O)c3sccc3n(CC(=O)Nc3ccc(C)c(F)c3)c2=O)cc1 | -29.7% (inactive) | – |
| COc1ccc(Nc2nc(Nc3ccc(OC)cc3OC)nc(N3CCOCC3)n2)c(OC)c1 | – | 1.31 µM (active) |
| CCN1C(=O)C(O)(c2c(C)[nH]c3ccccc23)c2ccccc21 (centres undefined) | -0.614% (inactive) | – |
| CCS(=O)(=O)c1ncc(Cl)c(C(=O)N(Cc2ccccc2)c2ccc(OC)cc2)n1 | – | 3.29 µM (active) |
| COc1ccc(OC)c(NC(=O)c2c(NCc3ccc(OC)c(OC)c3)sc3c2CCC(C)C3)c1 (centres undefined) | 0% (inactive) | – |
| COc1ccc(C)cc1NC(=O)c1cc(S(=O)(=O)NC2CCCCCC2)ccc1F | 6.25% (inactive) | – |
| CCOc1ccc(NC(=O)CSc2oc(-c3ccc(F)cc3)nc2S(=O)(=O)c2ccc(C)cc2)cc1 | – | 2.33 µM (active) |
| COc1ccc(C2C(C(=O)Nc3ccccc3)=C(C)Nc3nc(-c4ccc(Cl)cc4)nn32)cc1 (centres undefined) | – | 13.1 µM (active) |
| Cc1ccc(NC(=O)Cn2c(=O)c(CNc3ccccc3)cc3cc4c(cc32)OCCO4)cc1 | 0% (inactive) | – |
| Cc1ccc(CNc2nc3c(c(=O)n(C)c(=O)n3C)n2Cc2ccc(Cl)cc2)cc1 | -29.3% (inactive) | – |
| Cc1ccc(NC(=O)C2CCCN(S(=O)(=O)c3ccc4c(c3)CCCC(=O)N4)C2)cc1Cl (centres undefined) | 1.08% (inactive) | – |
| Cc1cccc(Cn2c(=O)n(CCCC(=O)NCc3ccccc3Cl)c(=O)c3ccccc32)c1 | -5.71% (inactive) | – |
